# High-throughput results deposited in PubChem by National Center for Advancing Translational Sciences (NCATS).
# HTT promoter inh: inhibits huntingtin promoter activity; HEK293 HTT promoter firefly luciferase reporter, 24 h; Potency, µM (top dose mostly 57.5 µM), inactives show at the top dose activity change, negative = inhibition, actives largely listed as inhibitors; actives 0.93% (n = 48,000); AID 1508623; note: nearly all actives have a fitted effect of over 50% in size
#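 Firefly luciferase readout (Dual-Glo, 10 min RT) after 24 h, 37 °C compound exposure (final up to 57.5 uM) of HEK293 reporter cells cultured 24 h beforehand; PTC124 at 50 uM final as control inhibitor; activity scaled vehicle 0%, zero RLU -100%.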
# HTT-AS promoter: HTT-AS promoter activation | HEK293 HTT-AS promoter firefly luciferase reporter, 24 h; response scale: percent change from vehicle, -100% = no light | Potency, µM (series often up to 57.5 µM), without a hit: at the top dose activity change, positive = activation, usual class: activators | actives 0.24% (n = 48,000) | AID 1508624; note: nearly all actives have a fitted effect of over 55% in size
#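 HEK293 Fluc reporter, 2,500 cells/well, 24 h pre-culture; cpds up to 57.5 uM final, 24 h 37 degrees C; Dual-Glo, 10 min RT; normalized vehicle = 0%, zero RLU = -100%.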
# NTMT1 inhibitor: blocks human N-terminal methyltransferase 1 activity; Q9BV86; NTMT1 MTase-Glo SAH luminescence, purified enzyme; Potency, µM (series often up to 114 µM), for inactives: at the highest dose activity change, negative = inhibition, usual class: inhibitors; actives 2.5% (n = 59,000); AID 1645870;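 note: plate controls were DMSO vehicle for no effect and no enzyme for full effect; nearly all actives have a fitted effect of over 65% in size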
# Target sequence (Q9BV86 whole entry, looked up): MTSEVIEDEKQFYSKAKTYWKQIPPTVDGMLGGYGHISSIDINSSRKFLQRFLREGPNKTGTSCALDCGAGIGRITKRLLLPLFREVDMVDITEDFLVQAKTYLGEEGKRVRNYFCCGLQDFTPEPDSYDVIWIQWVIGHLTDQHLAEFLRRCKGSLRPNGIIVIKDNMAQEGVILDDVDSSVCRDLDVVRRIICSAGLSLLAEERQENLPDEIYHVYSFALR
# * hit, by the source's call; u = inconclusive; x = no result shown; ! = not confirmed by another sample; [ ] = remark or other dose. This is a sample that favours compounds with a hit; in the whole collection about 2.4% have one here. Calls come from the whole dose curve; as a rule, active = well fitted curve in the direction sought with a large enough effect; inconclusive = small, poorly fitted or top-dose-only effect, or another doubt; inactive = no such curve, though single readings can be large; an effect the other way counts as inactive or inconclusive. Potency is the fitted concentration of half-maximal effect.
SMILES,HTT promoter inh,HTT-AS promoter,NTMT1 inhibitor
N#Cc1cccnc1N1CCN(C(=O)c2cccc(Cc3n[nH]c(=O)c4ccccc34)c2)CC1,x,x,-2%
N=C(N)c1ccc2cc(OC(=O)c3ccc(N=C(N)N)cc3)ccc2c1,-2%,-15%,79µM*!
Cc1ccc(-n2nc3c(=O)n(C(C)C(=O)NCc4ccc(OC(C)C)cc4)nc(C)c3c2C)cc1 (stereo not given),7.1µM*,-58%,3%
O=c1c(O)c(-c2cc(O)c(O)c(O)c2)oc2cc(O)cc(O)c12,2%,-2%,28µM*!
O=C(O)C(O[C@@H]1O[C@H](CO[C@@H]2O[C@H](CO)[C@@H](O)[C@H](O)[C@H]2O)[C@@H](O)[C@H](O)[C@H]1O)c1ccccc1 (stereo not given in full),x,x,12%[29.8 µM]
CC(C)Cc1ccc(S(=O)(=O)N2CCC(c3ccncc3)CC2)cc1,16µM*,-80%,u
CCCCCCCCCCC(O)C1C=CC2C(=O)N(c3ccccc3)C(=O)C2N1Nc1ccc([N+](=O)[O-])cc1 (stereo not given),x,x,21%
O=c1sn(-c2cccc3ccccc23)c(=O)n1Cc1ccccc1,x,x,13µM*
Fc1ccc(-c2ccc(CNc3nc(-c4ccccc4C(F)(F)F)nc4ccccc34)cc2)cc1C(F)(F)F,x,x,3%
COc1ccc(CCNS(=O)(=O)c2ccc(N3CCCCS3(=O)=O)cc2)cc1,u,-29%,-11%
C[C@@H]1C(=O)OC2[C@H](O)[C@]34[C@H]5C[C@@H](C(C)(C)C)[C@]36[C@@H](OC(=O)[C@@H]6O)O[C@@]4(C(=O)O5)[C@]21O (stereo not given in full),x,x,16%
c1ccc2c(-c3cnn4cc(-c5ccc(N6CCNCC6)cc5)cnc34)ccnc2c1,-6%,u,56µM*!
CCOC(=O)c1c(C)oc2ccc(N(C(=O)Oc3ccccc3)S(=O)(=O)c3ccc(CC)cc3)cc12,-25%,-29%,-1%
CCc1ccc(-c2nn(-c3ccc(OC)cc3)c3c2cnc2ccc(OC)cc23)cc1,-10%,-12%,-14%
CCc1cnn2c(NCc3ccc[n+]([O-])c3)cc(N3CCCC[C@H]3CCO)nc12,x,x,-15%
Cc1ccc(S(=O)(=O)Nc2ccc(C(=O)Nc3ncc(-c4ccccc4)s3)cc2)cc1,x,x,7%
O=C(O)c1cc(O[C@@H]2O[C@H](CO[C@@H]3OC[C@@H](O)[C@H](O)[C@H]3O)[C@@H](O)[C@H](O)[C@H]2O)c2ccccc2c1O,x,x,-4%[29.8 µM]
COc1cccc(C2N=C(Nc3nc4ccccc4o3)NC3=C2C(=O)CCC3)c1 (stereo not given),x,x,9%
COc1c(C)c(OCC=C(C)C)cc2c1CNC2=O,x,x,-3%[57.5 µM]
CCCN1CCCc2cc(CN(CCCN3CCOCC3)C(=O)Nc3ccc(Cl)c(Cl)c3)ccc21,-30%,-33%,79µM*
CC(C)(C)c1ccc(S(=O)(=O)N2CCC(c3ccncc3)CC2)cc1,16µM*,-88%,3%
COc1ccc(N2CCN(c3ncnc4c3nc3n4CCCCC3)CC2)cc1,u,-55%,u
CC(C)[C@H]1CCC(CO)=C[C@@H]1/C=C(\CO)C(=O)O,x,x,-12%[57.5 µM]
NC(=O)c1c(-c2ccccc2)no[n+]1[O-],x,x,-3%
CCN1CCN(Cc2ccc(-c3cc4c(N[C@H](C)c5ccccc5)ncnc4[nH]3)cc2)CC1,u,-38%,22µM*
SMILES,HTT promoter inh,HTT-AS promoter,NTMT1 inhibitor
CCOc1cc(F)c(CCNC(=O)c2cc3sccc3n2Cc2ccccc2)cc1OCC,x,x,16%
CC(C)c1ccccc1-c1nc(NCc2ccc(-c3cccnc3)cc2)c2ccsc2n1,x,x,1%
CC(=O)O[C@H](C[C@@H](C)[C@H]1C(=O)[C@H](O)[C@@]2(C)[C@@H]3CCC4C(C)(C)[C@@H](O[C@@H]5OC[C@H](O)[C@H](O)[C@H]5O)CC[C@@]45C[C@@]35CC[C@]12C)[C@@H]1OC1(C)C (stereo not given in full),x,x,11%[12.6 µM]
Cc1cccc(C(=O)N2CCc3cc(-c4nc(NC(=O)Cc5ccc6c(c5)OCO6)sc4C)ccc32)c1,x,x,-12%
COc1ccc(OC)c(NC(=O)Cn2ccn(-c3ccc(OC)c(OC)c3)c(=O)c2=O)c1,-18%,-1%,-8%
CC(C)(C)N=Cc1c(-c2ccccc2)no[n+]1[O-],x,x,7%
CC(=O)Nc1sc2c(c1-c1cnn(C(C)=O)c1)CCNC2,x,x,-10%
OC[C@H]1O[C@@H](Oc2cc(O)cc(-c3cc4ccc(O[C@@H]5O[C@H](CO)[C@@H](O)[C@H](O)[C@H]5O)cc4o3)c2)[C@H](O)[C@@H](O)[C@@H]1O,x,x,6%[29.8 µM]
Cc1cc(N[S+](=O)([O-])c2ccc(NC(=O)Cc3ccc(Cl)c([N+](=O)[O-])c3)cc2)no1,x,x,18%
C=C1C(=O)O[C@H]2C[C@H](C)C(/C=C/C(C)=O)=CC[C@H]12,x,x,-13%
CN(C)c1ccc(/C=C(\C#N)c2nc3ccccc3c(=O)[nH]2)cc1,78%,u,35µM*
O=C(c1noc2c1CCCCC2)N1CCN(c2cccc(Cl)c2)CC1,u,-22%,12%
CC(C)(C)CC(C)(C)c1ccc(OCCOCC[N+](C)(C)Cc2ccccc2)cc1,u,-41%,u
Cc1cc(C)c2sc(N3CCN(C(=O)C4CC4)CC3)nc2c1,0%,u,79µM*
Cc1cccc(N2CCN(S(=O)(=O)c3csc(C(N)=O)c3)CC2)c1C,14µM*,-57%,2%
COc1ccc(NS(=O)(=O)c2ccc(N3CCCCS3(=O)=O)cc2)cc1Cl,14µM*,-24%,7%
Clc1cccc(-c2nc3ccccn3c2Nc2ccc3c(c2)OCCO3)c1,7%,-19%,4µM*
O=S(=O)(Nc1nc(-c2ccccc2C(F)(F)F)nc2ccccc12)c1ccc(-c2ccnc(C(F)(F)F)c2)cc1,x,x,-22%
COc1ccccc1C(=O)N1CCC(c2noc(-c3ccc(S(=O)(=O)N4CCCC4)cc3)n2)CC1,25µM*,-41%,7%
COc1ccc2nc(NC(=O)c3cc(=O)c4ccccc4o3)sc2c1,67%,3.2µM*,u
NS(=O)(=O)c1ccc(Cc2c(-c3cccc(-c4ccccc4)c3)nn(-c3nc(C(=O)O)cs3)c2CC2CC2)cc1,x,x,45µM*
CCOC(=O)c1c(C)oc2ccc(N(C(=O)c3ccncc3)S(=O)(=O)c3ccc(F)cc3)cc12,u,-34%,16%
[N-]=[N+]=N[C@]1(CO)O[C@@H](n2ccc(=O)[nH]c2=O)[C@@H](O)[C@@H]1O,x,x,26%[57.5 µM]
C[C@H](Nc1nc(N[C@H](C)C(F)(F)F)nc(-c2cccc(Cl)n2)n1)C(F)(F)F,x,x,3%
Cc1n[nH]c(C)c1S(=O)(=O)N1CCCC(C(=O)Nc2ccc(Cl)cc2)C1 (stereo not given),28µM*,-47%,-3%
SMILES,HTT promoter inh,HTT-AS promoter,NTMT1 inhibitor
CC1CCC(=O)CC(O)C(O)CC(=O)O1 (stereo not given),x,x,24%[57.5 µM]
CCCCN(C)C(=O)Cn1nc(-c2ccc(F)cc2)ccc1=O,x,x,10%[57.5 µM]
O=C(O)c1ccc(-c2noc(-c3ccccc3F)n2)cc1,x,x,22µM*
Cc1cccc(CNc2ncnc3ccc(-c4ccc5c(c4)OCO5)cc23)c1,x,x,5%[57.5 µM]
COc1cc([C@@H](CC(=O)O)c2ccc(C)c(CN3C[C@@H](C)Oc4ccccc4S3(=O)=O)c2)cc2nnn(C)c12,x,x,-7%[57.5 µM]
O=C(O)c1ccc(O)c2ncc(N3CC(N4CCOCC4)C3)cc12,x,x,5%[57.5 µM]
